# Vif-APOBEC3G blk – blocks the Vif interaction with human APOBEC3G | Q9HC16 | HeLa A3G-eYFP + Vif (tagged APOBEC3G with the HIV-1 protein that degrades it), YFP fluorescence, overnight | Potency, µM (highest dose often 46.1 µM), hits mostly inhibitors | 410,000 compounds, 0.076% hits; also: nearly all actives have a fitted effect of over 60% in size
# Target sequence (Q9HC16 whole entry, looked up): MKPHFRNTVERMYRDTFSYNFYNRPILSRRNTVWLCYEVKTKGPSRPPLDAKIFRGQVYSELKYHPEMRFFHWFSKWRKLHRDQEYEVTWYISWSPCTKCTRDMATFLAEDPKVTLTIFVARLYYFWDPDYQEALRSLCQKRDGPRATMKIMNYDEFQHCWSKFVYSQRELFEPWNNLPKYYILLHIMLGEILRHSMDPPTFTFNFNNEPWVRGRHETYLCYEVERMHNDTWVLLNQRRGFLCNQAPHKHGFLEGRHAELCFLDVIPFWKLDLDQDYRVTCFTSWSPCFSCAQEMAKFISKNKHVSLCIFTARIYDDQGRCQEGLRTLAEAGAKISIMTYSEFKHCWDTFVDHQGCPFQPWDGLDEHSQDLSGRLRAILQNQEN
#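 HeLa cells stably expressing Vif and C-terminally eYFP-tagged A3G, seeded overnight at 37 deg C, then exposed to compound by pintool overnight at 37 deg C. Rise in yellow fluorescence (Ex 488/Em 500-530, Acumen) marks blocked Vif-driven A3G degradation.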
# FUS suppressor – rescues growth of FUS-expressing yeast. S. cerevisiae FUS-expressing, growth rescue, OD600, 24 h. Potency, µM (highest dose often 76.6 µM), hits mostly activators. 390,000 compounds, 0.24% hits. AID 1347120; also: nearly all actives have a fitted effect of over 55% in size
#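 Steps: raffinose overnight preculture; dilution to OD 0.005 in 2% galactose minimal medium; compound addition (concentration series); 24hr at 30C, 99% humidity; absorbance read at 600 nm.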
# GRP78 ERSR act – inducers of ER stress response in human glioma cells. Potency, µM, usual class: activators. U87-MG GRP78 promoter luciferase reporter, 16 h. 420,000 compounds, 0.02% hits. AID 602332; also: series mostly up to about 76 µM; nearly all actives have a fitted effect of over 35% in size
#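 Stably transfected U87-MG glioma cells carrying a GRP78-based luciferase sensor; 16 h compound incubation. Luminescence end-point read 10 min after Bright-Glo addition at room temperature.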
# PINK1 modulator – changes PINK1 expression; PINK1 immunofluorescence, high-content cytometry, 24 h; Potency, µM (series often up to 76.6 µM), actives largely listed as activators; 410,000 compounds, 0.2% hits; AID 624263; active = well fitted activation curve with a large enough effect; inconclusive = small, poorly fitted or top-dose-only effect; cell line not stated here; also: nearly all actives have a fitted effect of over 65% in size
#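 PINK1 protein level read as immunofluorescence by microplate cytometer in a fixed, stained stable cell line after 24 h exposure to five compound concentrations, with CCCP as control.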
# Vif-A3F inh – Vif-A3F binding inhibition; AID 602313; HeLa A3F-eYFP + Vif (tagged APOBEC3F with the HIV-1 protein that degrades it), YFP fluorescence increase; 390,000 compounds, 0.2% hits; Potency, µM (highest dose often 46.1 µM); also: nearly all actives have a fitted effect of over 65% in size
#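 Fluorescence increase (Ex 488/Em 500-530) after overnight compound treatment at 37 deg C flags inhibition of Vif-driven A3F-eYFP loss in stable HeLa A3F-eYFP/Vif cells seeded overnight beforehand.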
# Abeta yeast res – A-beta toxicity reversal in yeast; Potency, µM (series often up to 46.1 µM), most hits filed as activators; AID 1347071; 410,000 compounds, 0.063% hits; yeast expressing A-beta42, growth rescue, OD600, 48 h; response scale: 0% DMSO, 100% iron-clioquinol control; also: nearly all actives have a fitted effect of over 55% in size
#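 Yeast growth medium received pinned compounds, then yeast cells expressing toxic A-beta were added; plates incubated at 30 C for 48 hr. Growth read as absorbance at 600 nm, normalized to DMSO and equimolar FeCl3 plus clioquinol controls.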
# Numbers stand for hits; i = inactive; ? = inconclusive; nt = no result given; [ ] = dose if it differs, or a comment. In the library only some 0.69% were active in any assay of this set; here they are far more common. Unless noted, calls follow the shape of the dose curve; as a rule, active = well fitted curve in the direction sought with a large enough effect; inconclusive = small, poorly fitted or top-dose-only effect, or another doubt; inactive = no such curve, though single readings can be large; an effect the other way counts as inactive or inconclusive.
SMILES,Vif-APOBEC3G blk,FUS suppressor,GRP78 ERSR act,PINK1 modulator,Vif-A3F inh,Abeta yeast res
O=C1NC(=Nc2cccnc2)S/C1=C\c1cccc(F)c1,i,i,i,i,i,i
COc1ccc(N=Cc2c(O)n(-c3cccc(C)n3)c(=O)c3ccccc23)c(OC)c1,?,i,i,45µM,10µM,i
c1ccc(N=c2nc(-c3ccccc3)n(-c3ccccc3)s2)cc1,i,nt,i,16µM,nt,nt
COc1cc2c(cc1OC)C(COc1ccc(F)cc1)N(C(=O)Cc1ccc(F)cc1)CC2 (stereo not given),i,i,i,i,i,i
O=C1/C(=C/c2ccc(N3CCCC3)cc2)NC(=S)N1C1CC1,5.6µM,i,i,?,11µM,i
Cc1nc(NCc2ccco2)[nH]c(=O)c1CCC(C)C,i,i,i,i,i,i
COC(=O)c1ccc(Cl)cc1NC(=O)N1CC=C(c2c[nH]c3ccccc23)CC1,?,i,i,i,22µM,i
CCCCCCCn1c2c(c(=N)c3ccccc31)CCC2,i,i,i,20µM,i,i
COCc1c(C(=O)N2CCCCCC2)cnn1-c1nccc(-c2cccs2)n1,nt,nt,i,i,nt,nt
CCN1C(=O)[C@H]2[C@@H](c3ccc(-c4ccc(Cl)c(Cl)c4)c(OC)c3)N3CCCC[C@@]3(C(=O)OC)[C@H]2C1=O,i,25µM,i,i,i,i
O=C(Nc1ccc(F)c(F)c1)c1ccccc1-c1ccccc1,i,nt,i,i,i,7.1µM
S=C(Nc1nc2c(s1)CCCC2)NC1CC1,i,i,i,i,?,8.9µM
CCCSc1nsc(NC(=O)Nc2ccc(F)cc2F)n1,i,i,i,13µM,?,i
C[C@@H]1CN(Cc2ccc3c(c2)CN(Cc2cn[nH]c2-c2ccccc2)CCO3)C[C@H](C)O1,nt,nt,i,i,nt,nt
Cn1c(C(c2cc3ccccc3n2C)c2cc3ccccc3n2C)cc2ccccc21,?,nt,i,nt,nt,nt
O=C(NC(NNc1ccc([N+](=O)[O-])cc1)(C(F)(F)F)C(F)(F)F)c1ccc(F)cc1,i,nt,i,44.7µM,i,i
Cn1c(=O)c(Nc2ccc(Cl)cc2)c2c3c(cccc31)C(=O)c1ccccc1-2,?,i,i,i,5µM,i
Cc1nonc1C(=O)N/N=C/c1ccc(O)c(O)c1,i,i,35µM,i,i,i
C#CCOCCOCCOCCNc1nc(N2CCN(C(=O)CCCCCCCCCCNC(=O)[C@@H](CCSC)n3cc(CCO)nn3)CC2)nc(N2CCN(C(=O)CCCCCCCCCCNC(=O)[C@H]([C@@H](C)CC)n3cc(CCCCN=C(N)N)nn3)CC2)n1,?,8.91µM,i,i,i,i
C#CCOCCOCCOCCNc1nc(N2CCN(C(=O)CCCCCCCCCCNC(=O)Cn3cc(C[C@@H](C)O)nn3)CC2)nc(N2CCN(C(=O)CCCCCCCCCCNC(=O)[C@H](CCCCN)n3cc(C[C@@H](C)CC)nn3)CC2)n1,?,10µM,i,i,i,i
CCCNC(=O)c1cc2c(c(-c3cccc(-c4ccccc4F)c3)n1)[C@H](CCO)N(C(=O)CC1CC1)C2,nt,?,nt,i,nt,i
CN(C)c1ccc(C(=C2C=CC(=[N+](C)C)C=C2)c2ccc(N(C)C)cc2)cc1,i,nt,i,?,nt,nt
O=[N+]([O-])c1ccc(NNC(=S)Nc2ccc(F)cc2)cc1,i,i,i,14.1µM,i,i
CN1C=CC2=C(C#N)C(N)C(C#N)(C#N)[C@H](c3ccccc3)[C@H]2C1 (stereo not given in full),i,i,i,12.6µM,i,i
COc1cccc(C2(CC(=O)N3CCN(c4ccccc4O)CC3)CC(=O)N(C3CCCC3)C2=O)c1 (stereo not given),nt,nt,i,i,nt,nt
SMILES,Vif-APOBEC3G blk,FUS suppressor,GRP78 ERSR act,PINK1 modulator,Vif-A3F inh,Abeta yeast res
O=c1[nH]c(NCc2ccco2)nnc1Cc1ccccc1Cl,12.6µM,i,i,i,nt,i
Cc1nn(-c2ccccc2)c(N2CCCC2)c1/C=N/NC(=O)c1cc(-c2ccccc2)nc2ccccc12,i,?,i,i,i,i
CCN1C(=O)[C@@H]2[C@@H](c3ccc(-c4ccc(Cl)c(Cl)c4)cc3)N3CCC[C@@]3(C(=O)OC)[C@@H]2C1=O,i,20µM,i,i,i,i
CCc1ccc(/C=C/c2c[nH]c3ccccc23)[n+](CC)c1,?,i,i,32µM,?,i
O=C(O)/C=C/c1ccc([N+](=O)[O-])o1,i,i,i,i,i,i
Cc1ccc2cc(C#N)c(N3CCCN(S(=O)(=O)c4ccccc4)CC3)nc2c1,i,i,i,i,i,i
Cc1cc2c(c(-c3ccc(Cl)cc3)c1)OC(CNC(=O)CCC(=O)N(C)C)C2 (stereo not given),nt,nt,i,i,nt,nt
CCC1CN(Cc2ccc(COC)o2)Cc2cc(OC)ccc2O1 (stereo not given),nt,nt,i,i,nt,nt
O=c1cc(C(F)(F)F)[nH]c2ccc(OC(F)(F)F)cc12,i,i,i,35µM,i,i
COc1cc(=O)n2c(c1C(=O)NCc1ccco1)CCN(Cc1cccc(Cl)c1)CC2,nt,nt,i,i,nt,nt
Cc1ccc2c(c1)CCCN2C(=O)c1c(C)noc1C,i,i,i,?,i,?
O=C(N/N=C/c1cccc(F)c1)c1c(O)c2ccccc2[nH]c1=O,i,i,i,2.8µM,i,i
COC(=O)[C@@H]1CCCN1Cc1ccc2c(c1)CN(Cc1cccc(Cl)c1)CCO2,nt,nt,i,i,nt,nt
CCC(Oc1ccc(F)cc1)C(=O)Nc1nc(-c2ccc(F)cc2)ns1 (stereo not given),i,i,i,28.2µM,?,i
CCCOc1ccc(N)cc1N,?,i,i,i,22µM,i
CN(C)c1nc(-c2ccccn2)nnc1-c1ccccc1,i,i,i,i,i,i
CCCCN1C(=O)/C(=C/C=C2\Oc3ccccc3N2CC)SC1=S,1.6µM,i,i,?,i,i
O=C1NC(=O)C(Cc2ccccc2)(C2CCN(Cc3cccn3-c3cccnc3)CC2)N1 (stereo not given),nt,nt,i,i,nt,nt
COc1ccc(C2C(C(=O)Nc3ccccc3)=C(C)Nc3nc(-c4ccc(Cl)cc4)nn32)cc1 (stereo not given),?,i,i,i,i,i
COc1cc(/C=N/NC(=O)c2nonc2C)ccc1O,i,i,i,i,i,i
